# In article PMC5540273 (PLoS ONE, 2017):
# How the values were obtained:
# Settings in all cases: concentration: 1 μM,replicates: in singlicate; n = 1
# PRKD3 = tested on: PRKD3
# PRKG1 = tested on: PRKG1
# PRKG2 = tested on: PRKG2
# PRKR = tested on: T1, PRKR
# T1 construct: gene EIF2AK2
# PRKX = tested on: PRKX
# PRP4 = tested on: PRP4
# PYK2 = tested on: T2, PYK2
# T2 construct: gene PTK2B
# QSK = tested on: QSK
# RAF1 = tested on: RAF1
# RET = tested on: RET
# RIOK1 = tested on: RIOK1
# RIOK2 = tested on: RIOK2
# RIOK3 = tested on: RIOK3
# RIPK1 = tested on: RIPK1
# RIPK2 = tested on: RIPK2
# RIPK4 = tested on: RIPK4
# RIPK5 = tested on: RIPK5
# ROCK1 = tested on: ROCK1
# ROCK2 = tested on: ROCK2
# ROS1 = tested on: ROS1
# 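Note: KINOMEscan kinase panel screen.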
Structure (SMILES),%Inh (PRKD3),%Inh (PRKG1),%Inh (PRKG2),%Inh (PRKR),%Inh (PRKX),%Inh (PRP4),%Inh (PYK2),%Inh (QSK),%Inh (RAF1),%Inh (RET),%Inh (RIOK1),%Inh (RIOK2),%Inh (RIOK3),%Inh (RIPK1),%Inh (RIPK2),%Inh (RIPK4),%Inh (RIPK5),%Inh (ROCK1),%Inh (ROCK2),%Inh (ROS1)
O=C(Nc1cccc(C(F)(F)F)c1)c1cccc(Oc2ccc3nccn3n2)c1,0%,19%,1%,0%,17%,8%,0%,6%,75%,69%,0%,0%,15%,1%,0%,17%,7%,33%,22%,6%
Cc1cccc2c(-c3ccncc3)c(-c3ccc(F)cc3)nn12.Cl [GW461487],0%,9%,8%,0%,3%,7%,22%,15%,11%,18%,0%,100%,0%,0%,48%,0%,0%,18%,12%,0%
Cl.Cl.NC[C@H](CC1CCCCC1)NC(=O)c1ccc(-c2ccnc3[nH]ccc23)s1 [GSK1581428],96.2%,99.9%,99.2%,13%,97.9%,81%,41%,9%,0%,38%,100%,45%,90.1%,0%,0%,0%,0%,100%,98.9%,26%
Cn1ccc2ncnc(Oc3ccc(NC(=O)Nc4cc(C(C)(C)C)on4)c(Cl)c3)c21,0%,0%,33%,0%,17%,23%,16%,0%,78%,100%,2%,29%,1%,15%,83%,12%,11%,3%,0%,46%
CC(C)S(=O)(=O)N1CCN(Cc2ccc3c(c2)nc(NC(=O)c2ccsc2)n3C[C@H](O)c2ccccc2)CC1 [GW635815],0%,23%,18%,0%,16%,10%,38%,3%,6%,44%,36%,33%,25%,20%,4%,7%,0%,66%,63%,20%
CS(=O)(=O)c1cccc(CNc2nc(Nc3ccc4c(c3)[C@@H]3C[C@@H]4CNC3=O)ncc2C(F)(F)F)c1,22%,0%,0%,0%,0%,10%,66%,0%,0%,100%,76%,0%,67%,0%,0%,77%,75%,0%,0%,86%
Cc1ccc(CC(=O)N2CCc3cc(-c4cn(C)c5ncnc(N)c45)ccc32)cc1 [GSK2634758],0%,4%,12%,7%,12%,20%,0%,0%,7%,7%,25%,0%,0%,100%,76%,0%,62%,0%,21%,9%
COc1ccc(Nc2nccc(N3CCC(NC(=O)c4cccc(C#N)c4)C3)n2)cc1 (centres unmarked) [GSK1379730],0%,12%,15%,0%,0%,9%,18%,2%,0%,28%,34%,0%,5%,0%,0%,0%,0%,25%,14%,23%
Cn1ccc2ncnc(Oc3ccc(NC(=O)Nc4ccnc(C(F)(F)F)c4)c(Cl)c3)c21,0%,0%,9%,0%,1%,14%,9%,0%,16%,100%,0%,19%,6%,0%,0%,0%,0%,17%,0%,0%
O=C(NCC1CC1)c1ccc(-c2cc(C(=O)NC3CC3)ccc2F)cc1 [GW810445],0%,0%,0%,0%,0%,16%,0%,0%,0%,4%,1%,0%,0%,0%,0%,0%,0%,58%,9%,0%
